# Shown are actives, neighbours in structure and some others; about 7.1% of the full set was active somewhere.
# ATXN2 expr inh: reduces ATXN2 reporter expression in HEK-293 cells. HEK-293 ATXN2-luciferase reporter, luminescence, 24 h. Potency, µM (top dose mostly 57 µM), usual class: inhibitors. hit rate 0.72% among 360,000; also: nearly all actives have a fitted effect of over 55% in size
#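 qHTS (up to 57 uM final) was run with 24 h compound exposure of reporter cells at 37 °C. Each well was multiplexed: SteadyGlo luminescence measured ATXN2-luciferase expression after a fluorogenic Gly-Phe-AFC viability readout (25 uM final).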
# MCF10A rerep: inducers of DNA re-replication in MCF 10A breast cells. Potency, µM (highest dose often 46.1 µM), hits mostly activators. hit rate 2.9% among 350,000. MCF 10A DNA re-replication, Hoechst nuclear intensity, 48 h; also: nearly all actives have a fitted effect of over 50% in size
# IL-1B inflam inh: inhibitors of inflammasome signaling (IL-1 beta secretion). activity change, % at 57.5 µM. hit rate 4.7% among 360,000. AID 743279. THP-1 LPS/ATP IL-1B secretion, AlphaLISA, 16 h; active compounds read low; in the data active = activity change below about -50%; inconclusive = mostly about -30% to -49%
#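 THP-1 cells pretreated 1 hr with compounds (up to 57.5 uM final), then stimulated with LPS (250 ng/mL final) plus ATP (1.25 mM final); secreted IL-1B measured by AlphaLISA after 16 hr, decreased signal indicating inhibition.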
# SW480 rereplic: inducers of DNA re-replication in SW480 colon cancer cells | Potency, µM (top dose mostly 46.1 µM), most hits filed as activators | AID 624297 | SW480 DNA re-replication, Hoechst DNA content imaging, 48 h | hit rate 1.8% among 340,000; also: nearly all actives have a fitted effect of over 55% in size
#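 Readout is total intensity of Hoechst-stained nuclei, excited at 405 nm and collected at 500-530 nm. Compound treatment lasted 48 hr at 37 C in 5% CO2 before staining.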
# PINK1 modulator: changes PINK1 expression; PINK1 immunofluorescence, high-content cytometry, 24 h; Potency, µM (top dose mostly 76.6 µM), actives largely listed as activators; hit rate 0.2% among 410,000; AID 624263; active = well fitted activation curve with a large enough effect; inconclusive = small, poorly fitted or top-dose-only effect; cell line not stated here; also: nearly all actives have a fitted effect of over 65% in size
#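 Decision-based qHTS: stable cells, 24 h exposure to five compound concentrations, CCCP as control. Fixed cells stained for PINK1 plus nuclear, mitochondrial and cell markers, cytometer read.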
# ATXN viability: viability counter-screen for ATXN expression inhibitors. S2 cells (HEK-293 line with an ATXN2-luciferase reporter) viability, CellTiter-Fluor protease fluorescence, 24 h. Potency, µM (titrated, usually from 56.7 µM), hits mostly cytotoxic. hit rate 0.49% among 400,000; also: nearly all actives have a fitted effect of over 40% in size
# Hits are given with their value; 0 = inactive; ? = inconclusive; - = no result given; [ ] = remark or other dose. Unless noted, calls follow the shape of the dose curve; as a rule, active = well fitted curve in the direction sought with a large enough effect; inconclusive = small, poorly fitted or top-dose-only effect, or another doubt; inactive = no such curve, though single readings can be large; an effect the other way counts as inactive or inconclusive.
SMILES,ATXN2 expr inh,MCF10A rerep,IL-1B inflam inh,SW480 rereplic,PINK1 modulator,ATXN viability
Cc1cc(-c2ccccc2)nc(Nc2nc3c(C)cccc3c(=O)[nH]2)n1,0,9.2µM,0,0,0,0
Cc1ccc(-n2ncc3c(NCCCN(C)C)ncnc32)cc1Cl,?,-,-,-,0,-
Clc1cccc(CNc2ccn3nc(-c4cccc(Cl)c4)cc3n2)c1,0,-,-51,-,?,?
CCC(CO)Oc1cc(NCc2ccc(Cl)cc2)c2ncn(C(C)C)c2c1 (centres undefined),?,0,0,?,0,?
CC(C)N(C(=O)[C@H]1C[C@H](CC(=O)NCC23CC4CC(CC(C4)C2)C3)C(=O)N2CCc3c([nH]c4cc(-c5ccco5)ccc34)[C@]12C)C(C)C,0,0,0,0,0,0
Cc1cc(C)c(NC(=O)Cn2c(=O)n(CC3CCCO3)c(=O)c3ccccc32)c(C)c1 (centres undefined),0,-,-,-,0,0
CN(C)CCNc1ncnc2ccccc12,0,0,0,0,0,0
CC(C)(C)NC(=O)CON=C1c2ccccc2-c2ccccc21,0,?,?,0,0,?
Cc1ccc2oc(/N=C(\N)NC(=O)C(C)(C)C)nc2c1,0,0,-,?,0,0
O=C(CN1CCN(c2ccc(F)cc2)CC1)N1CCC(Cc2ccccc2)CC1,0,8.2µM,-52.2,8.2µM,-,0
CC1=C(C(=O)N2CCCCCC2)CC(CC(=O)NC2CCCC2)C(=O)N1Cc1ccc(C(C)(C)C)cc1 (centres undefined),?,-,-73,-,0,?
O=C1C2CC=CCC2C(=O)N1c1ccc(NCCc2ccc(O)cc2)c([N+](=O)[O-])c1 (centres undefined),0,0,-83,0,0,0
CCCCCCCCN1C(=O)[C@H](CC(=O)N2CCSCC2)C[C@@]2(C(=O)OC)CCCCC=C12,?,-,-68,-,0,?
N#Cc1ccc(-c2ccc(Cl)cc2)nc1SCC(=O)c1cccc(Cl)c1,?,0[9.22 µM],0,0,0,?
CCN(c1cccc2ccccc12)S(=O)(=O)c1ccc(Cl)nc1,0,?,-75.4,0,0,0
COc1ccc(C(c2c(O)cc(C)n(Cc3ccco3)c2=O)N2CCCCC2)cc1OC (centres undefined),-,-,-,-,0,-
Cc1nn(-c2cccc(C(F)(F)F)c2)c(Cl)c1/C=N/Nc1cccc(C(=O)O)c1,0,0,0,0,0,0
CCN=C1S/C(=C\c2cc(OCC)c(O)cc2Br)C(=O)N1CC,?,18µM,0,?,0,?
Cc1ccc(-c2ccc(=O)n(CC(=O)Nc3ccc4c(c3)OCCO4)n2)cc1,0,?,0,0,0,0
CCN(c1ccccc1)S(=O)(=O)c1cc(C(=O)Nc2ccc(F)c(F)c2)ccc1F,?,13µM,-89,?,?,?
C=CCCN([C@H](CO)Cc1ccccc1)S(=O)(=O)c1ccccc1Br,0,?,0,0,0,0
Clc1ccc2c(c1)C(N1CCNCC1)Cc1ccccc1S2 (centres undefined),?,?,-100,?,0,32µM
O=S1(=O)c2ccc(Br)cc2N2CCC[C@@H]2CN1Cc1ccccc1,0,?,0,2.9µM,0,?
Cc1cc2nc(N=C(N)N)nc(C)c2cc1C,-,?,-78.4,18.4µM,0,?
COc1cc(C(=O)N2CCCc3ccccc32)c([N+](=O)[O-])cc1OC,0,16µM,0,0,0,0
SMILES,ATXN2 expr inh,MCF10A rerep,IL-1B inflam inh,SW480 rereplic,PINK1 modulator,ATXN viability
CCN(CC)CCN(C(=O)CCS(=O)(=O)c1ccccc1)c1nc2cc(C)cc(C)c2s1,0,0,-102,0,0,0
COc1ccc(C)cc1N(C)C(=O)c1sc2nc3n(c(=O)c2c1C)CCCCC3,-,-,-,-,0,-
O=C(NCC(c1ccc(F)cc1)N1CCOCC1)c1ccc([N+](=O)[O-])o1 (centres undefined),0,18.4µM,-,10.3µM,0,0
COCOCCn1cc(CN2CCS(=O)(=O)N(Cc3ccc(-c4ccc(Cl)c(Cl)c4)cc3)C(C)C2=O)nn1 (centres undefined),28.2µM,-,0,-,?,-
COc1ccc(Cn2ccnc2)cc1Br,0,0,0,0,0,0
Cc1cc(-c2ccc(S(=O)(=O)Nc3ccc(Cl)cc3)cc2)on1,-,-,-,-,0,-
Cc1onc(-c2ccccc2Cl)c1C(=O)Nc1sc2c(c1C(N)=O)CCC(C)C2 (centres undefined),0,0,-50.9,?,0,0
COc1ccc(-n2cc(-c3ccccc3)c3c(=O)[nH]cnc32)cc1,0,0,-82,0,0,0
Cc1cccc(OCC(=O)NCc2ccc3c(c2)CCN3C(=O)c2ccccc2)c1,-,-,-,-,0,-
COC(=O)c1sc2cccc(F)c2c1S(=O)(=O)NCc1ccc(F)cc1,0,-,-,-,0,0
O=C(CN1CCCCCCC1)NC(=O)NC1CCCCC1,0,16µM,0,0,0,0
CCCCc1c(-c2ccc(F)cc2F)ncn1CCc1ccccc1OC,?,-,-71,-,0,-
O=C(/C(=C/O)N=Nc1ccccc1Cl)c1ccccc1,?,?,-99,0,0,?
CCn1ccc2cc(S(=O)(=O)N3CCCN(C(=O)Nc4ccccc4F)CC3)ccc21,0,-,-,-,0,0
Cc1cc(C)cc(OC(=O)CS(=O)c2ccc(C(F)(F)F)cc2[N+](=O)[O-])c1 (centres undefined),0,11.6µM,-121.0,?,0,0
COCc1nnc(NC(=O)C2CC(=O)N(c3ccc(C)c(Cl)c3)C2)s1 (centres undefined),0,0,0,?,0,0
COC(=O)N1CCc2c(sc(NC(=O)C3=COCCO3)c2C#N)C1,0,2.06µM,0,1.46µM,0,0
CCN(CC)S(=O)(=O)c1cccc(NC(=O)C2SC(=Nc3ccc(C)cc3C)C(C(=O)NCC3CCCO3)=C2N)c1 (centres undefined),0,?,0,?,25µM,0
COc1ccccc1CCn1cnc(-c2ccc(OC)c(OC)c2)c1C(C)C,0,-,-51.3,-,0,?
Cc1ccc(-c2cn3c(n2)sc2cc(C(=O)N4CCCCC4)ccc23)cc1,-,-,-,-,0,-
